About 15 (0.007%) of roughly 200,000 compounds were called active. The entries come from a sample that favours actives as a whole. Unmarked numbers belong to inactive results. No stated cut-off is given here; in the data, active means displacement above about 50%; inactive means the rest.

The target of this assay is E3 ubiquitin-protein ligase XIAP (Homo sapiens) (UniProt P98170). The experiment in a line: small molecules displacing peptide from XIAP – biochemical, IAP family, fluorescence polarization (AID 1018). Particulars: XIAP BIR domain, at 20 µM, stronger effect = higher value. A general note: Polarisation of emitted light reports the rotation of a fluorescent probe.
Sequence of E3 ubiquitin-protein ligase XIAP (Homo sapiens) (P98170 whole entry, looked up, the tested form may be a part): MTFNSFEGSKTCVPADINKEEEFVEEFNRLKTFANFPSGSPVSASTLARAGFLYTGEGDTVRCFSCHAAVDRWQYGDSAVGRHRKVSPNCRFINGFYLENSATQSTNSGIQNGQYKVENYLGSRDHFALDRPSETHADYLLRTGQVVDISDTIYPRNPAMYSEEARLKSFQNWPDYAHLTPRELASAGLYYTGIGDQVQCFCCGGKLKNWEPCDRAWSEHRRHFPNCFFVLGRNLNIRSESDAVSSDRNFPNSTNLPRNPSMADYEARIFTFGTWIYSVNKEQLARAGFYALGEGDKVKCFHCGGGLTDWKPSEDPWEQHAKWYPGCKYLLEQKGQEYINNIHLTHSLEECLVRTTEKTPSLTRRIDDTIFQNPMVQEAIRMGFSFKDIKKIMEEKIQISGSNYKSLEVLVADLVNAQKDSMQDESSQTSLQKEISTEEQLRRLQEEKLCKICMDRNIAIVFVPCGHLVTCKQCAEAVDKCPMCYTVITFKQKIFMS
Take `Cc1nc(NCc2ccc3c(c2)OCO3)c2nnn(Cc3ccccc3)c2n1`: the displacement is -8.1%.

For `CCCc1cc(=O)[nH]c(SCC(=O)N(CC)C2CCS(=O)(=O)C2)n1` (centres undefined), the displacement is -4.4%.

As to `Cc1ccc(N2N=C(c3ccc(Br)cc3)CCC2=O)cc1`, the displacement was -4.4%.

For the compound `COc1ccc(NC(=O)CSc2nnc(NC(=O)c3ccccc3C(=O)O)s2)cc1`, the displacement is -4.3%.

With `Cc1c(N)cccc1-n1cnnn1`, the displacement was -4%.

`COCCN1CCN(c2c3c(nc4cc(-c5cccc(F)c5)nn24)CCC3)CC1`: the displacement is -10.3%.

On to `Cc1ccc2nc(C3CCCN(C(=S)Nc4ccccc4C)C3)[nH]c2c1` (centres undefined), for which the displacement is -10%.

For `CCCNC(=O)C12CCC(C)(c3nc4cc(C)c(C)cc4nc31)C2(C)C` (centres undefined), the displacement is -3%.

In the case of `C#CCOCCOCCOCCNc1nc(N2CCN(C(=O)[C@H](CCCCN)n3cc([C@@H](N)C(C)CC)nn3)CC2)nc(N2CCN(C(=O)[C@H](CCCCN)n3cc([C@@H](N)CO)nn3)CC2)n1` (some centres undefined), the displacement is 3.3%.

For the compound `COCCNC(=O)CCSCc1ccccc1F`, the displacement is -1.3%.

Regarding `Cc1onc(-c2c(F)cccc2Cl)c1C(=O)N1CCc2ccccc2C1`, the displacement is -8.4%.

On to `COc1ccc(N(CC(=O)NCCSC2CCCCC2)S(C)(=O)=O)c(OC)c1`, for which the displacement was -4.6%.

In the case of `CC(C)Cn1c2c(c(O)c(C(=O)Nc3ccc(F)cc3)c1=O)CCCC2`, the displacement was 0.5%.

Turning to `CN(C)CCNC(=O)c1ccccc1`, the displacement is -5.4%.

`Cc1cc(C)c(NC(=S)N(CCN(C)C)Cc2cccs2)c(C)c1`: the displacement is -10.6%.

On to `CCOC(=O)C1(CC2CC2)CCN(S(=O)(=O)/C=C/c2ccccc2)CC1`, for which the displacement is -6.8%.

`CCC(C)(C(=O)NC1CCCC1)N(Cc1cccs1)C(=O)c1ccc2c(c1)OCO2` (centres undefined): the displacement is -5.3%.

As for `Nc1nc(-c2ccco2)nn1S(=O)(=O)c1ccc(Cl)cc1`, the displacement was -2.1%.

For the compound `S=C(Nc1ccc(Cl)cc1)N1CCN(C2CCCCC2)CC1`, the displacement was -3.9%.

With `Cc1cccc(OCC(=O)NNC(=O)c2cccs2)c1`, the displacement is -3.8%.

For the compound `COc1ccc(-c2nc(CC(=O)O)cs2)cc1OC`, the displacement was -0.6%.

As for `O=C(COC(=O)c1ccc[n+]([O-])c1)Nc1c(Br)cc([N+](=O)[O-])cc1Br`, the displacement is -4.5%.

With `CCCCCC(=O)N1CCN(CCN=CC2=C(O)CC(c3ccc(OC)c(OC)c3)CC2=O)CC1` (centres undefined), the displacement was -3.4%.

In the case of `CC(C)(C)C1=C(C#N)C(c2ccncc2)C(C#N)=C(N)O1` (centres undefined), the displacement was -0.4%.

On to `Cc1cc(NC(=O)COn2nnc3ccc(Cl)cc32)no1`, for which the displacement is -5.1%.

For `CCOc1cc(N2CCOCC2)c(OCC)cc1NC(=O)CSc1ncccn1`, the displacement is -8.5%.

Consider `Cc1nn(CCC#N)c2[nH]c(=O)cc(C(F)(F)F)c12`, for which the displacement is -4.9%.

For the compound `COc1ccccc1N(C)S(=O)(=O)c1ccc(C(=O)Nc2ccc3nc(C)sc3c2)cc1`, the displacement is 1.3%.

`O=[N+]([O-])c1c(NCCO)cc(N2CCC3(CC2)OCCO3)c2nonc12`: the displacement is -5.3%.

In the case of `CCNS(=O)(=O)c1ccc(Br)c(OC)c1`, the displacement was -3.2%.

As for `CC(=O)NC1C(=O)N(CCc2ccccc2)c2ccccc21` (centres undefined), the displacement is 1.5%.

Regarding `Cc1ccc(NC(=O)c2cccc(Cl)c2)nc1`, the displacement was -1.6%.

As to `CCN(CC)CCNC(=O)/C(=C/c1cn(CC)c2ccccc12)NC(=O)c1cc(OC)c(OC)c(OC)c1`, the displacement was -5.1%.

Turning to `COc1ccc(CN2C(=O)c3cccnc3C2Nc2cc(Cl)ccc2OC)cc1` (centres undefined), the displacement is 63.8% (active).

`O=C(O)/C=C\C(=O)NCc1cccnc1`: the displacement was -9.2%.

As for `CC1CCCN(C(=O)c2ccc3c(=O)n(C4CCCC4)c(=S)[nH]c3c2)C1` (centres undefined), the displacement is -8.7%.

For `Cc1ccc(C2NC(=O)NC3=C2CCc2ccccc23)cc1` (centres undefined), the displacement is -5.1%.

On to `Cc1cc(F)ccc1N1CCC(N2CCN(C(C)C)C(CCO)C2)CC1` (centres undefined), for which the displacement was -1.1%.

As to `COc1ccc(/C(O)=C2/C(=O)C(=O)N(CCN(C)C)C2c2cccnc2)cc1OC` (centres undefined), the displacement is -8.8%.

With `CC(C)c1ccc(C2NC(=O)NC3=C2CCc2ccccc23)cc1` (centres undefined), the displacement is 52.5% (active).

On to `Cc1sc(N)c(C#N)c1C`, for which the displacement is -1.2%.

Regarding `COC(=O)C(NNc1ccccc1C)(NC(=O)c1ccc(F)cc1)C(F)(F)F` (centres undefined), the displacement was -3.9%.

For `O=C(/C=C/c1ccco1)NCC(=O)N/N=C/c1ccccc1[N+](=O)[O-]`, the displacement is -3.9%.

As to `CCN(c1ccccc1)S(=O)(=O)c1cc(C(=O)Nc2ccccc2Cl)ccc1F`, the displacement was -5.8%.

In the case of `CCOC(=O)N1CCC(N2Cc3cccc(C(=O)Nc4ccc(OC)c(OC)c4)c3C2=O)CC1`, the displacement was 1.9%.

Take `O=C(O)C(Cc1ccccc1)N1Cc2ccccc2C1=O` (centres undefined): the displacement was -8.8%.

Consider `CC(=O)Nc1ccc(NC(=O)C(C)c2cccc(C(=O)c3ccccc3)c2)cc1` (centres undefined), for which the displacement is 2.4%.

In the case of `N/C(=N\OC(=O)CCC1CCCC1)c1ccc([N+](=O)[O-])cc1`, the displacement is -1.2%.

Regarding `Cc1ccccc1NC(=O)Cc1c(O)c2ccccc2[nH]c1=O`, the displacement was -1.1%.

For `O=C(Cn1c(=O)oc2cc(S(=O)(=O)N3CCCCC3)ccc21)N1CCc2ccccc2C1`, the displacement is -5.2%.

Take `O=C(c1ccc2c(=O)n(C3CCCC3)c(=S)[nH]c2c1)N1CCN(C2CCCCC2)CC1`: the displacement was -21.2%.

As to `O=C(COc1ccc(Cl)cc1[N+](=O)[O-])N/N=C/c1cccs1`, the displacement was -10.2%.

Take `O=C1c2ccccc2-c2onc3ccc(NCCCn4ccnc4)c1c23`: the displacement is 70.1% (active).

Consider `CC(C)CNC(=O)NC(=O)COc1ncnc2sccc12`, for which the displacement was -1.4%.

In the case of `CCNc1ccc2noc3c2c1C(=O)c1ccccc1-3`, the displacement was -8.9%.

As to `COC(=O)c1cc2c(-c3ccccc3)c(C)c3ccccn3c-2c1C(=O)OC`, the displacement was 26%.

Turning to `Cn1nccc1C(=O)Nn1cnnc1`, the displacement was 1.6%.

In the case of `CC(=O)Nc1cc(C)c(S(C)(=O)=O)c(C)c1`, the displacement is -8.9%.

Take `Cc1ccc(-c2[nH]nc3c2C(c2ccccc2OC(=O)N2CCOCC2)C(C#N)=C(N)O3)cc1` (centres undefined): the displacement is 1.4%.

As to `CCCOC(=O)/C(=C\C=C\c1ccco1)NC(=O)c1ccccc1`, the displacement is -0.1%.

Turning to `COc1cc2nc(CN3CCN(S(=O)(=O)c4ccc(Cl)cc4)CC3)[nH]c(=O)c2cc1OC`, the displacement is -6.8%.

As to `COC(=O)c1cc2n3ccccc3c(C)c(-c3ccccc3)c-2c1C(=O)OC`, the displacement is 72.2% (active).

In the case of `CC(=C/c1ccc(C(C)C)cc1)/C=N/NC(=O)c1ccncc1`, the displacement was -6.3%.

Regarding `CCOC(=O)c1c(-c2ccc(C)o2)csc1NC(=O)CSc1nnnn1-c1ccccc1`, the displacement is -8.2%.

`O=C(Nc1cn(-c2ccccc2)nc1-c1ccc(Cl)cc1)c1ccccc1`: the displacement is -8.1%.

Turning to `CC(/C=C1\SC(=S)N(NC(=O)c2ccccc2C)C1=O)=C\c1ccccc1`, the displacement is -1.8%.

`CC(=O)COc1cc(C)cc2oc(=O)c(C)c(C)c12`: the displacement is 61.1% (active).

As to `O=C(OCCC1Oc2cccnc2NC1=O)c1ccc(F)cc1` (centres undefined), the displacement was -2.6%.

On to `COc1ccccc1N1CCN(C(=O)CCN2C(=O)c3cccc4cccc(c34)C2=O)CC1`, for which the displacement was -4.4%.

As for `O=C(Nc1nnc(Cc2ccc(Cl)cc2)s1)C1CCCO1` (centres undefined), the displacement was -3.9%.

Take `O=C(c1ccc(F)cc1)N1CCCCC(Sc2nnnn2-c2ccccc2)C1=O` (centres undefined): the displacement was -21.1%.

As to `Cc1ccc(N=N/C(=C\O)C(=O)c2ccc(Cl)cc2)cc1`, the displacement is -7.5%.

Consider `O=C(Cn1cc2c(n1)CCCCC2)NC1CCN(Cc2ccccc2)CC1`, for which the displacement is -4.9%.

For the compound `C=CC(=O)NCCCc1cc(C(C)(C)C)c(O)c(C(C)(C)C)c1`, the displacement was -6.9%.

Take `CCOC(=O)N1CCN(c2cc(NCCO)c([N+](=O)[O-])c3nonc23)CC1`: the displacement was -2.9%.

On to `O=C(O)CCCc1nc(-c2ccc(Cl)cc2)no1`, for which the displacement was 70.8% (active).

In the case of `O=C(O)CCc1nc(-c2ccc(Cl)cc2)no1`, the displacement was -3.7%.

For the compound `CC(=O)Nc1ccccc1OCC(=O)NCCc1ccc(Cl)cc1Cl`, the displacement is -8.3%.

Turning to `Cc1ccc(Cn2nnc3c(=O)[nH]c(C4CCN(S(=O)(=O)c5ccccc5)CC4)nc32)cc1`, the displacement was -5.4%.

`Cc1[nH]n(-c2ccc([N+](=O)[O-])cc2)c(=O)c1C=NCCN1CCN(C(=O)c2ccccc2)CC1`: the displacement was -2.6%.

As to `N=C1C(c2ccccc2)=C(O)CN1c1ccccc1N1CCOCC1`, the displacement was -6.4%.

In the case of `COc1ccc(N(CC(O)CN2CCCCC2)S(=O)(=O)c2ccc(C)cc2)cc1` (centres undefined), the displacement was -3.7%.

For the compound `O=C(Cn1cc(CCO)nn1)N1CCNCC1`, the displacement was -26.3%.

Take `Cc1cc(=O)[nH]c(S/C=C/c2ccccc2)n1`: the displacement was 0.7%.

For the compound `COc1ccc(NC(=O)OCCN2CCN(Cc3ccccc3)CCC2=O)cc1`, the displacement is -8%.

Take `CCC(C(=O)O/N=C(\N)c1ccc(Cl)cc1)c1ccccc1` (centres undefined): the displacement is -3.6%.

With `CC1(C)NC(C)(C)c2nonc2/C1=N\O`, the displacement was -3.8%.

Regarding `COc1ccccc1NCCC#N`, the displacement is -1.4%.

In the case of `Cc1ccc(C)c(NC(=S)N(C)CCO)c1`, the displacement was -3.7%.

As for `CCN(CC)CCN(C(=O)c1c(F)cccc1F)c1nc2cc(C)cc(C)c2s1`, the displacement is -3.6%.

For `CS(=O)(=O)N(CC(=O)Nc1ccc2c(c1)OCO2)c1ccccc1`, the displacement is 0.9%.

Turning to `Fc1cccc(CSc2nc3ccncc3[nH]2)c1`, the displacement was -5.3%.

For the compound `CCCc1nc(NCc2ccc3c(c2)OCO3)c2nnn(Cc3ccccc3Cl)c2n1`, the displacement is 51.1% (active).

Take `CCOC(=O)c1c(C(=O)OCC)c(C)n(N2C(=O)CSC2=S)c1C`: the displacement is -39.5%.

Values taken from PubChem BioAssay AID1018 (Sanford-Burnham Center for Chemical Genomics, 2008).
